In the library only some 1.4% were active in any assay of this set; here they are far more common.
IDE cell activ = boosts human insulin-degrading enzyme activity in HEK cells; FAbeta-B cleavage, fluorescence polarization; 0% vehicle, 100% cell-free pure enzyme wells; activation, % at 5.96 µM; actives 0.073% (n = 340,000); AID 493087;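 active = activation above the mean of all tested compounds plus 3 SD, set per screening campaign, cut at about 17% in these data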
IDE cell inh = inhibitors of human insulin-degrading enzyme in cells | HEK cells, FAbetaB cleavage, fluorescence polarization | inhibition, % at 5.59 µM | actives 0.41% (n = 320,000) | AID 434962;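 active = percent inhibition above the average of all tested compounds plus 3 SD, set per screening campaign, cut at about 16% in these data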;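 also: IDE supplied by intact live HEK cells; FP after avidin binding of uncleaved biotin substrate so inhibition keeps polarization high; 0% = DMSO wells and 100% = 60 µM reference IDE inhibitor Ii1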
HNF4A DNA FP = change in binding of human HNF4 alpha to DNA. P41235. HNF4a-FITC DNA binding, fluorescence polarization, 1 h. activity change, % at 10 µM. actives 0.3% (n = 360,000); in the data active = activity change above about 30%, passing the limit was not always enough
Target sequence (P41235 whole entry, looked up): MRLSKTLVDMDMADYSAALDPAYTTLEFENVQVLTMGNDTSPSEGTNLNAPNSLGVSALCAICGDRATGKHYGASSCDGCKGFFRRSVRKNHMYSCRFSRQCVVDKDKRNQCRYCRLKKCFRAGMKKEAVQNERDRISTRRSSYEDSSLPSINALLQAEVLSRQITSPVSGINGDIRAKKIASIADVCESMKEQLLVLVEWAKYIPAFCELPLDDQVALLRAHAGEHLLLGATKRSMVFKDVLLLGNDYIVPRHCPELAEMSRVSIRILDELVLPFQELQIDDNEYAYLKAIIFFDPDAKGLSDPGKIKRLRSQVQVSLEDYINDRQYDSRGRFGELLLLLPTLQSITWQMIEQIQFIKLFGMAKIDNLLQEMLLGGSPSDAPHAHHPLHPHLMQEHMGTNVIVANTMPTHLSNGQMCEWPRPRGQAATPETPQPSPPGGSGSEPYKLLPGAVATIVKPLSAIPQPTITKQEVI
TPT1 inhibitor = inhibitors of Candida albicans tRNA 2'-phosphotransferase TPT1 | actives 0.81% (n = 300,000) | inhibition, % at 5 µM | recombinant caTPT1, FP RNA substrate dephosphorylation;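 active = inhibition above the mean of all tested compounds plus 3 SD, set per screening campaign, cut at about 24% in these data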;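 also: plate controls were DMSO alone for no effect and ferristatin control at 100 nM for full effect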
CRFBP-R2 agonist = agonists of human CRF-binding protein/CRF-R2 receptor complex; HEK293 CRF-R2/CRF-BP, calcium dye fluorescence (FLIPR); percent of saturating CRF peptide response; activation, % at 13.2 µM; actives 0.46% (n = 350,000); AID 588473;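 active = activation of at least 50%, plus an integration ratio under a set limit after plate pattern correction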;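 also: plate controls were neutral control wells without compound for no effect and CRF at EC100 for full effect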
* marks the source's active call; other numbers are inactive results; / = no result given.

SMILES	IDE cell activ	IDE cell inh	HNF4A DNA FP	TPT1 inhibitor	CRFBP-R2 agonist
Nc1c(-c2ccc(C(F)(F)F)cc2)nc2ncccn12	/	/	0.2	/	/
O=C(C1CCCC1)N1CCCC(Nc2ccc(F)cc2)C1 (configuration not stated)	3.8	0.9	2.0	3.5	117.5*
Cc1ccc(S(=O)(=O)/N=C/c2cc(Br)ccc2O)cc1	23.3*	4.0	-3.6	-1.5	-0.9
COc1ccc(C2C=C(c3ccc(Br)s3)Nc3ncnn32)cc1OC (configuration not stated)	/	38.7*	/	-86.8	/
Cc1cc(NC(=O)c2cncc(Br)c2)ccc1NC(=O)c1cc2ccccc2o1	18.0*	-0.7	22.2	0.2	-1.7
COc1cccc(C(=O)Nc2nnc(S(=O)(=O)N(C)Cc3ccc(F)cc3)s2)c1	0.4	4.5	8.5	3.0	1.5
CCN(C[C@H]1N[C@@](Cc2ccccc2)(C(=O)OC)[C@H]2C(=O)N(Cc3ccccc3)C(=O)[C@@H]12)C(=O)C1CCCCC1	1.3	2.6	-1.1	/	109.8*
CCCOc1ccc(C(=O)NNC(=S)NC(=O)c2cccs2)cc1	-4.5	3.0	-2.1	0.8	112.9*
O=c1c2ccccc2nc(-c2ccccc2Cl)n1O	6.2	3.8	2.2	-8.4	1.0
CCOC(=O)c1c(NC(=O)Nc2ccc(F)cc2)sc2c1CCN(C)C2	-1.5	2.1	13.8	1.3	-1.1
Cc1cc(Cl)ccc1OC(C)C(=O)Nc1ccccc1N1CCOCC1 (configuration not stated)	5.3	0.7	1.2	-3.2	109.9*
CC1(C(=O)NS(=O)(=O)c2cccc(Cl)c2)CCN1C(=O)C1(c2ccccc2)CC1 (configuration not stated)	/	/	2.1	/	/
CCCCn1c(NC(=O)c2ccco2)c(S(=O)(=O)c2ccc(C)cc2)c2nc3ccccc3nc21	-5.5	/	68.1*	/	15.4
O=C(CCC1N=C2c3ccccc3N=C(SCc3cccc(Cl)c3)N2C1=O)NCc1ccco1 (configuration not stated)	3.9	2.2	-4.9	-2.1	0.1
CC(=O)c1cccc(NC(=S)NC(=O)Cc2ccc(Cl)cc2)c1	4.3	4.3	-0.3	-1.3	63.1*
O=C(CBr)c1ccc([N+](=O)[O-])c(CS(=O)(=O)c2ccc(Cl)cc2)c1	1.4	11.0	-2.5	-1.8	-1.7
C(=Cc1c[nH]c2ccccc12)c1ccc2ccccc2n1	-6.7	/	36.7*	/	25.4
COc1ccc2nc(/N=C/c3c(C)[nH]n(-c4ccc(C)cc4C)c3=O)sc2c1	-3.3	4.9	-2.0	-2.3	64.6*
COC(=O)c1ccc2c(c1)NC(=O)C(N(CC(C)C)CC(C)C)S2 (configuration not stated)	1.3	-0.9	46.8*	0.9	5.9
O=c1[nH]c(C(Cl)Cl)nc2sc3c(c12)CCN(Cc1ccccc1)C3	1.6	-0.7	-17.9	10.1	56.4*
CC(NC(=O)C1CCC(CNS(=O)(=O)c2ccccc2)CC1)c1ccccc1 (configuration not stated)	0.3	3.5	0.1	-4.2	-1.0
Cc1ccc(C2C=C(c3ccccc3)Nc3nc(N4C(=O)CCC4=O)nn32)cc1 (configuration not stated)	/	/	-6.9	/	80.6*
O=C(Nc1cc(C(F)(F)F)cc(C(F)(F)F)c1)Nc1cnn(-c2ccc([N+](=O)[O-])cc2)c1C(F)(F)F	3.4	3.0	8.5	-5.7	58.2*
Cc1ccc(N/N=C(\C#N)C(N)=S)c(C)c1	-2.8	1.0	-2.5	-4.5	60.4*
Cc1cc(C)nc(NC(C)(C)C(=O)O)n1	5.8	3.1	46.7*	-2.1	0.3
SMILES	IDE cell activ	IDE cell inh	HNF4A DNA FP	TPT1 inhibitor	CRFBP-R2 agonist
COc1cccc(-c2nc3nc(C)cc(C)n3c2Nc2c(C)cccc2C)c1	/	/	53.3*	/	/
CCOC(=O)C(=O)N(C)c1c(CC)nc2c(OCCC3CCCCC3)cccn12	/	/	-0.8	/	/
C#CCOCCOCCOCCNc1nc(N2CCN(C(=O)CCCCCCCCCCNC(=O)Cn3cc(C[C@@H](C)O)nn3)CC2)nc(N2CCN(C(=O)CCCCCCCCCCNC(=O)[C@@H]([C@H](C)CC)n3cc(CCCCCN)nn3)CC2)n1	26.2*	10.3	8.3	-3.5	32.3
C[C@H](NC(=O)Cc1ccccc1)C(=O)N1CCC2(CC1)NCCc1[nH]cnc12	7.8	0.7	-3.6	0.4	-3.1
O=C(Nc1cc(F)cc(F)c1)c1ccc(NCCCN2CCCCCC2)c([N+](=O)[O-])c1	1.3	-2.4	0.1	0.9	-0.3
COc1ccc(CCNC(=O)CSc2nnc3ccc(-c4ccccn4)nn23)cc1OC	1.8	-1.4	4.6	-0.7	-0.8
CCOC(=O)C1(CCOc2ccccc2)CCN(Cc2cccc(OC)c2O)CC1	4.8	0.7	2.1	-0.6	-0.2
Cc1ccc(S(=O)(=O)N2CCC(=O)N(C(COCc3ccc(Cl)c(Cl)c3)Cc3ccccc3)CC2)cc1 (configuration not stated)	/	-0.9	/	2.4	70.8*
Cc1ccc(Cn2nnc(C(=O)Nc3cccc(C)c3C)c2N)cc1	-1.9	4.7	-0.2	0.5	104.6*
O=C(Cc1ccccc1)c1ccc(O)cc1	1.8	/	-0.5	/	0.0
Cc1ccc(C)c(CSc2nc3[nH]ncc3c(=O)[nH]2)c1	-0.6	-7.3	-2.2	-2.7	-0.5
COC(=O)c1ccc2nc(-c3ccco3)c(Cc3ccc(OC)cc3C)n2c1	/	/	-2.1	/	/
COc1ccc(/C=N/NC(=O)c2ccc(F)cc2)cc1CN1CCc2cc(OC)c(OC)cc2C1C (configuration not stated)	-0.4	0.3	1.9	1.0	-1.3
Cc1ccc2cc(CCNC(=O)c3ccc4c(c3)OCO4)c(=O)[nH]c2c1C	-0.6	0.1	33.9*	-3.9	-1.1
O=C(O)CCNC(=O)CCCn1nnc2ccccc2c1=O	4.7	-0.8	1.5	1.6	-1.7
CCOC(=O)[C@]12CCCC=C1N(Cc1ccco1)C(=O)[C@H](CC(=O)NCc1cccc(C(F)(F)F)c1)C2	/	/	2.3	/	/
C1=C(c2ccc(-c3ccccc3)cc2)Nc2ncnn2C1c1ccco1 (configuration not stated)	-136.1	/	-102.2	/	208.3*
